Reference: PubChem BioAssay (NCI)
Values joined by “and” are separate entries in the source; they are usually repeats but may differ in a detail not shown here. Equal entries are not always repeated. About 83,000 compounds went through this panel and 20% of them were active in at least one assay; those are over-represented in the sample as a whole.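 Method: cells in 96-well plates; compound added at one concentration; 48 h incubation; percent growth measured; values under 10 scored active.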 A structure can be active in one record and inactive in another. Active and inactive are the calls of the source.

How the values were obtained:
Assay in all cases: NCI-60 one-dose screen, 48 h (100 = growth as untreated, 0 = no growth, -100 = all killed)
Conditions in all cases: 10 µM unless noted
HCT-15 colon = system: HCT-15 colon
HT29 colon = system: HT29 colon
SNB-19 CNS = system: SNB-19 CNS
U251 CNS = system: U251 CNS
PC-3 prostate = system: PC-3 prostate
SK-MEL-5 melanoma = system: SK-MEL-5 melanoma
UACC-62 melanoma = system: UACC-62 melanoma
LOX IMVI melanoma = system: LOX IMVI melanoma
SK-MEL-28 melanoma = system: SK-MEL-28 melanoma
SK-MEL-2 melanoma = system: SK-MEL-2 melanoma
EKVX NSCLC = system: EKVX NSCLC
SN12C renal = system: SN12C renal
UO-31 renal = system: UO-31 renal
TK-10 renal = system: TK-10 renal
ACHN renal = system: ACHN renal
CAKI-1 renal = system: CAKI-1 renal
A498 renal = system: A498 renal
CCRF-CEM leukemia = system: CCRF-CEM leukemia
MOLT-4 leukemia = system: MOLT-4 leukemia
SNB-75 CNS = system: SNB-75 CNS

Row | Structure (SMILES) | growth (HCT-15 colon) | growth (HT29 colon) | growth (SNB-19 CNS) | growth (U251 CNS) | growth (PC-3 prostate) | growth (SK-MEL-5 melanoma) | growth (UACC-62 melanoma) | growth (LOX IMVI melanoma) | growth (SK-MEL-28 melanoma) | growth (SK-MEL-2 melanoma) | growth (EKVX NSCLC) | growth (SN12C renal) | growth (UO-31 renal) | growth (TK-10 renal) | growth (ACHN renal) | growth (CAKI-1 renal) | growth (A498 renal) | growth (CCRF-CEM leukemia) | growth (MOLT-4 leukemia) | growth (SNB-75 CNS)
1 | O=CC(O)C(O)C(O)CO (centres undefined) | 100% (inactive) | 113% (inactive) and 102% (inactive) | 103% (inactive) and 113% (inactive) | 102% (inactive) and 105% (inactive) | 41.2% (inactive) and 98.4% (inactive) | 87.1% (inactive) and 103% (inactive) | 96.6% (inactive) and 117% (inactive) | 99.5% (inactive) and 100% (inactive) | 104% (inactive) and 109% (inactive) | -27.3% (active) | 114% (inactive) | 95.5% (inactive) and 109% (inactive) | 90.7% (inactive) and 78.5% (inactive) | 125% (inactive) and 107% (inactive) | 98.7% (inactive) and 98.1% (inactive) | 106% (inactive) and 117% (inactive) | 94.8% (inactive) and 109% (inactive) | 79.8% (inactive) and 98% (inactive) | 122% (inactive) and 87.4% (inactive) | 
2 | CN(C)c1ccc(C(=C2C=CC(=[N+](C)C)C=C2)c2ccccc2Cl)cc1 | 6.9% (active) and -30.6% (active) | -38.3% (active) and -24% (active) | -96.9% (active) and -95.6% (active) | -58.3% (active) and -97.7% (active) | -19.5% (active) | -100% (active) and -96.9% (active) | -70.6% (active) and -73.3% (active) | -57.2% (active) and -97.2% (active) | -93.7% (active) and -96.8% (active) | -57.7% (active) and -52.4% (active) | 15.9% (inactive) and -34.1% (active) | -42% (active) and -50.3% (active) | -28.9% (active) and -12.3% (active) | -30.6% (active) and -72.4% (active) | 1.56% (active) and -64% (active) | -16.7% (active) | -64% (active) and -87.1% (active) | -35.3% (active) and 5.73% (active) | -26.3% (active) and 5.09% (active) | 
3 | Nc1cc2c(cc1N)-c1ccccc1C2 | 85.9% (inactive) and 94.3% (inactive) | 96.6% (inactive) and 105% (inactive) | 97.7% (inactive) and 115% (inactive) |  | 85% (inactive) and 105% (inactive) | 95.7% (inactive) and 97.1% (inactive) | 85.3% (inactive) and 109% (inactive) | 97.5% (inactive) and 93.3% (inactive) | 115% (inactive) and 116% (inactive) | 86.3% (inactive) and 111% (inactive) | 67.1% (inactive) and 68% (inactive) | 75.7% (inactive) and 101% (inactive) | 58.8% (inactive) and 73.1% (inactive) | 108% (inactive) | 82.6% (inactive) and 88.3% (inactive) | 56.8% (inactive) and 79.8% (inactive) | 88.2% (inactive) and 103% (inactive) | 18.9% (inactive) and 30.8% (inactive) | 57.3% (inactive) and 79.8% (inactive) | 71.4% (inactive) and 91.6% (inactive)
4 | CC1=C(/C=C/C(C)=C/C=C/C(C)=C/C=N/NC(=S)NC(=S)N/N=C/C=C(C)/C=C/C=C(C)/C=C/C2=C(C)CCCC2(C)C)C(C)(C)CCC1 | 26.5% (inactive) and -6.65% (active) | -0.991% (active) and -29.3% (active) | 36.2% (inactive) and 16.3% (inactive) |  | -1.77% (active) and -12.4% (active) | -63% (active) and -96.5% (active) | -60% (active) and -75.5% (active) | -100% (active) and -93.6% (active) | -24.4% (active) and -57.5% (active) | -66.4% (active) and -84.6% (active) | 36% (inactive) and 25.5% (inactive) | -29% (active) and -55.2% (active) | -36% (active) and -47.4% (active) | -8.64% (active) and -42.5% (active) | 38.9% (inactive) and 10.2% (inactive) | -37.9% (active) and -20.1% (active) |  | -16.5% (active) and -23.4% (active) |  | -4.78% (active) and -40% (active)
